Laboratory results published in PubChem BioAssay.
Inconclusive results are not listed. The source made the active and inactive calls.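 How the source made its calls: active means GFP signal above the screen-wide mean plus 3 SD, that is over about 124.5% of the solvent control; inconclusive means no reading because the compound's own fluorescence disturbed strain identification; inactive means the rest.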

Assay: yeast AGP1-GFP level changes, GLN3 branch – cell-based, multiplex flow cytometry, S. cerevisiae, primary screen (AID 1887);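 further: AGP1-GFP fusion strain of S. cerevisiae within a five-strain barcoded multiplex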
Conditions: 3 h, at 10 µM, active compounds read high

GFP response, % of DMSO, inactive:
Cc1oc2cc(O)cc(O)c2c(=O)c1-c1ccc2c(c1)OCCCO2 91.7%
O=C(c1ccco1)N1CCCN(Cc2nc(-c3ccc4c(c3)OCO4)no2)CC1 102%
COc1ccc2nc(S(=O)Cc3ncc(C)c(OC)c3C)[nH]c2c1 (stereo unspecified) 97.1%
CSCCC(NC(C)=O)C(=O)Oc1ccc2c3c(c(=O)oc2c1)CCCC3 (stereo unspecified) 100%
CCOC(=O)C1NN=C(C(=O)c2ccccc2)C1c1ccc(Cl)cc1 (stereo unspecified) 88.8%
CSCCC(NC(=O)OC(C)(C)C)C(=O)Oc1ccc2c(=O)c(-c3ccc4c(c3)OCCO4)coc2c1 (stereo unspecified) 102%
COc1cc2c(cc1OC)/C(=C/c1ccc(Cl)cc1)C(=O)OC2 85.7%
COc1ccc(-c2coc3c(CN4CCOCC4)c(O)ccc3c2=O)cc1 105%
OCCC1CN(Cc2ccccc2-c2ccco2)CCN1C1CCCC1 (stereo unspecified) 110%
O=C(O)C1CCN(C(=O)COc2ccc3c4c(c(=O)oc3c2)CCC4)CC1 110%
Cc1ccc(C(=O)NCCNC(=O)c2ccccc2)cc1 103%
CC(=O)OCC(=O)[C@@]1(O)CC[C@H]2[C@@H]3CCC4=CC(=O)C=C[C@]4(C)[C@H]3[C@@H](O)C[C@@]21C 103%
CCCc1cc(C(N)=S)ccn1 93.1%
Cc1ccc(Cl)c(Nc2ccccc2C(=O)O)c1Cl 98%
COc1ccccc1/C=C/C(=O)OCCN1CCOCC1 103%
Fc1ccc(-c2cc(-c3ccccc3)nc(-n3cccn3)n2)cc1 75.4%
